Compound activity: PubChem, National Center for Advancing Translational Sciences (NCATS)
Rows were chosen to be rich in hits. Some 10% of all compounds tested hit in one or more screens of this group.
JMJD2A Tudor: inhibitors of human JMJD2A Tudor domain | O75164 | AlphaScreen JMJD2A-Tudor / H3K4me3 peptide binding | Potency, µM (series often up to 114 µM), without a hit: at the top dose activity change, negative = inhibition, most hits filed as inhibitors | 4.4% of 390,000 active; note: % is set by controls: 0 for no effect and ±100 for the full control effect; nearly all actives have a fitted effect of over 50% in size
BAZ2B inh: blocks human BAZ2B | Q9UIF8 | AlphaScreen BAZ2B-H3K14Ac peptide displacement | Potency, µM (highest dose often 114 µM), for inactives: at the top dose activity change, negative = inhibition, hits mostly inhibitors | 4.4% of 360,000 active; note: % is set by controls: 0 for no effect and ±100 for the full control effect; nearly all actives have a fitted effect of over 60% in size
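Protein-peptide AlphaScreen: BAZ2B 50 nM, b-H3K14Ac 50 nM, 1x PBS pH 7.4 + 0.01% Tween-20. Preincubation 30 min RT; cpd 30 min RT (top 110 uM); beads 20 min RT, light-protected.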
GLS inhibitor: inhibitors of human glutaminase (GLS); Potency, µM (doses to about 45.5 µM), inactives show at the highest dose activity change, negative = inhibition, hits mostly inhibitors; AID 624170; 0.21% of 410,000 active; GLS enzymatic activity, qHTS titration; note: % is set by controls: 0 for no effect and ±100 for the full control effect
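Human kidney-isoform GLS in 45 mM KH2PO4 pH 8.2, 0.02% Tween-20, with compound, started with 1mM L-Glutamine (added stock). Glutamate oxidase/HRP/Amplex red coupled fluorescence read at start and after 30 min at RT.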
HP1b chromo inh: inhibitors of HP1-beta chromodomain binding to methylated histone tails. P83916. AlphaScreen HP1-beta / biotin-H3K9me3 peptide binding. Potency, µM (top dose mostly 114 µM), without a hit: at the top dose activity change, negative = inhibition, hits mostly inhibitors. 0.56% of 390,000 active. AID 540317; note: nearly all actives have a fitted effect of over 70% in size
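HP1-beta protein (50 nM final) preincubated 30 min at room temperature with biotinylated H3(1-18)K9me3 peptide (50 nM) in PBS pH 7.4, 0.01% Tween-20, then compound added for 30 min. AlphaScreen streptavidin donor/nickel chelate acceptor beads (10 ug/mL final), 30 min dark, luminescence read.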
G9a block: G9a (human) methyltransferase inhibition | Q96KQ7 | G9a H3K9 monomethylation, AlphaScreen, 2 h | Potency, µM (doses to about 102 µM), inactives show at the highest dose activity, negative = inhibition, actives largely listed as inhibitors | 8.8% of 350,000 active | AID 504332; note: % is set by controls: 0 for no effect and ±100 for the full control effect; nearly all actives have a fitted effect of over 75% in size
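Signal arises when biotinylated H3K9 peptide, once monomethylated, bridges streptavidin donor and antibody-captured acceptor beads. Enzyme at 20 nM was preincubated 15 min with test compounds; peptide 500 nM and SAM 20 uM then reacted for 2 h.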
An asterisk follows results filed as active; ? = inconclusive; . = not tested or not shown; [ ] = dose if it differs, or a comment. Calls come from the whole dose curve; as a rule, active = well fitted curve in the direction sought with a large enough effect; inconclusive = small, poorly fitted or top-dose-only effect, or another doubt; inactive = no such curve, though single readings can be large; an effect the other way counts as inactive or inconclusive. Potency is the fitted concentration of half-maximal effect.

SMILES | JMJD2A Tudor | BAZ2B inh | GLS inhibitor | HP1b chromo inh | G9a block
O=C(CN1CCN(CC(=O)Nc2ccc(-c3ccccc3)cc2)CC1)Nc1ccc(F)cc1 | -16.4% | -30.8% | -0.3% | -9.6% | 35.5µM*
CCc1ccc(NC(=O)C(=O)NCC(c2cccnc2)N2CCN(C)CC2)cc1 (centres undefined) | 56.2µM* | 44.7µM* | -10.1% | 17.3% | 15.8µM*
COc1ccc(NC(=O)c2cc(C(=O)Nc3ccc(OC)cc3OC)cc([N+](=O)[O-])c2)c(OC)c1 | -23.6% | 46.7% | -5.1% | 28.4% | .
CCN(CC)CCOc1ccc(/C(=C(\Cl)c2ccccc2)c2ccccc2)cc1 | 31.6µM* | ? | 13.5% | ? | .
Cc1ccc(N=Cc2ccc(O)cc2O)cc1F | -20.7% | -35.1% | 17.0% | 18.3% | 10µM*
Cc1nc2nc(C)n(-c3ccccc3)c2s1 | -27.6% | -2.2% | 5.4% | 14.1% | 12.6µM*
CCSc1cc(Cl)nc(N)n1 | -11.0% | -1.4% | 2.6% | 2.6% | .
CCn1c(CSCc2ccc(Cl)cc2)n[nH]c1=S | 56.2µM* | -6.7% | -29.8% | 14.1% | 3.16µM*
O=C(/C=C/c1ccc2ccccc2n1)c1cc(Cl)ccc1O | ? | 70.8µM* | -17.4% | -7.5% | 13.3%[0.501 µM]
Cc1ccc(S(=O)(=O)N2CCCN(Cc3nc4ccccc4c(=O)[nH]3)CC2)cc1 | ? | -4.7% | -0.5% | 27.5% | 25.1µM*
O=C(CN1CCN(S(=O)(=O)c2ccc(C(F)(F)F)cc2)CC1)N1CCNC1=O | 3.8% | -4.1% | 2.6% | 40.5% | 8.9%[12.7 µM]
COc1ccccc1/C=C/C(=O)NCC(=O)N/N=C/c1ccc(C)o1 | -14.8% | -1.2% | 0.8% | 16.5% | 44.7µM*
Cc1cc(O)c(CN(C)C)c2c1C(=O)/C(=C/c1ccco1)O2 | -25.6% | -21.6% | -23.3% | -9.3% | 6.31µM*
Cc1cc(C)n(-c2nc(SCCN(C)C)c3c4c(sc3n2)CCCC4)n1 | 56.2µM* | ? | -2.0% | 2.4% | .
CC(=O)Nc1ccc(Nc2ccc(S(=O)(=O)C(F)(F)F)cc2[N+](=O)[O-])cc1 | ? | ? | -24.0% | -37.3% | ?
C/C(=N\NC(=O)C1CC1)c1ccc(Cl)cc1 | 2.0% | -0.2% | -2.2% | 11.5% | 7.1%[59 µM]
COC(=O)c1ccc(CSc2nc3ccccc3c(=O)n2-c2ccc(OC)c(OC)c2)o1 | -33.1% | -39.0% | 1.9% | -1.8% | -8.3%[12.7 µM]
O=C(CC(c1ccc(F)cc1)c1ccco1)N1CCOCC1 (centres undefined) | -13.1% | 11.7% | -0.8% | 47.5% | -29.2%
O=C(NCCc1csc(-c2ccc(C(F)(F)F)cc2)n1)C(=O)Nc1cc(F)ccc1F | -3.5% | 5.0% | -20.2% | 30.4%[57 µM] | -0.3%[59 µM]
CCOc1ncccc1C(=O)OCC(=O)Nc1ccc2c(c1)OCO2 | -14.7% | -10.0% | -3.9% | 13.0% | 8.4%
C=CCN1C(=O)/C(=C2/Sc3ccccc3N2CC)SC1=S | -8.3% | 9.4% | -14.5% | 35.4% | 1.2%
C/C(=C\C(=O)c1ccc(C)o1)Nc1ccc(C(=O)O)cc1C | 28.2µM* | ? | 4.1% | -9.4% | 70.8µM*
Cc1ccc(-c2nnn(CC(=O)N(Cc3cccs3)C(C(=O)NC3CCCC3)c3ccncc3)n2)cc1 (centres undefined) | -34.3% | 1.4% | 3.5% | -1.7% | ?
Oc1[nH]c2ccccc2c1N=NC(=S)NCC1CCCO1 (centres undefined) | ? | -18.3% | 3.9% | -1.7% | -3.0%
O=C(C[n+]1ccccc1)Nc1ccccc1C(=O)O | -2.0% | 10.2% | 0.4% | 44.1% | 11.4%
SMILES | JMJD2A Tudor | BAZ2B inh | GLS inhibitor | HP1b chromo inh | G9a block
CC1CCN(S(=O)(=O)c2ccc3nc(N4CCN(c5ccc(F)cc5)CC4)ccc3c2)CC1 | 9.4% | -0.7% | -6.0% | 44.1% | -3.0%[59 µM]
Cc1cc(C)cc(-n2ccnc2SCC(=O)c2c(N)n(C3CC3)c(=O)[nH]c2=O)c1 | -13.5% | 5.1% | -12.5% | 23.2% | 2.51µM*
N#Cc1c(-c2ccccc2)cc(C2CC2)nc1N | 0.7% | -9.3% | 1.6% | 25.4% | 11.5%[59 µM]
c1ccc(-c2nc(N3CCOCC3)c3ccccc3n2)nc1 | -32.7% | ? | -0.5% | 42.4% | ?
COC(=O)CSc1nc(-c2cccs2)ccc1C#N | -2.9% | 10.7% | 11.0% | 37.5% | 31.6µM*
COc1cc(-c2nnc3n(CCc4ccccc4)c(=O)c4ccccc4n23)cc(OC)c1OC | 0.0% | 7.3% | -8.7% | 15.7% | 17.8µM*
O=C(CCS(=O)(=O)c1ccc(F)cc1)Nc1ccc(N2CCN(Cc3ccccc3)CC2)cc1 | -21.1% | -6.6% | 44.5% | 1.6% | ?
CCOc1ccc(C2C(C(=O)c3ccco3)=C(O)C(=O)N2CCN2CCOCC2)cc1OCC (centres undefined) | -16.2% | -20.4%[57.1 µM] | 3.5% | 23.5% | 39.8µM*
Clc1ccc2[nH]c3c(NCCCN4CCOCC4)ncnc3c2c1 | -20.8% | -5.5% | 21.5% | 18.1% | 7.9%[2.33 µM]
C=CCOc1ccc(CN(C)CC(O)COc2cccc3ccccc23)cc1 (centres undefined) | 0.708µM* | 50.1µM* | 0.0% | 35.5µM* | 39.8µM*
COc1ccc(Nc2c(-c3ccco3)nc3cccc(C)n23)cc1 | 56.2µM* | 22.4µM* | -1.7% | ? | 25.1µM*
CCCCCCN1C[C@H](n2cc(COC(=O)c3ccccc3)nn2)[C@@H](O)C[C@@H]1c1ccc(OC)cc1 | . | . | -4.0% | . | .
Clc1cccc(N2CCN(CCCN3CCN(c4ccccc4)CC3)CC2)c1 | ? | . | 18.3% | -21.6%[57 µM] | .
O=C(NNC(=O)c1cc2cc3ccccc3nc2s1)c1cccc(C(F)(F)F)c1 | ? | -38.1% | 7.2% | 9.7% | -24.4%
CCOC(=O)COc1ccc([N+](=O)[O-])cc1-c1ccnc2cc(-c3ccc(C)cc3)nn12 | -9.0% | -18.3% | 8.1% | -8.9% | 1.2%[59 µM]
COc1cc(/C=N/n2c(COc3ccccc3)n[nH]c2=S)cc(OC)c1OC(C)=O | ? | -3.1% | 12.5% | 4.2% | 10µM*
Cc1cccc(CSc2nnc(-c3cnccn3)n2C)c1 | -13.9% | -0.9% | -4.6% | 28.6% | -5.8%
CSc1ccccc1C(=O)N(C)Cc1ccccc1 | -20.5% | -0.4% | -6.1% | 38.2% | -41.1%
CC1(C)Cc2[nH]c(=S)c(C#N)cc2CO1 | 6.31µM* | 25.1µM* | -2.3% | -19.1% | 0.708µM*
COc1ccc(N2CCN(C(=O)c3cn(CC(C)C)c(=O)c4c3c3ccccc3n4C)CC2)cc1 | 35.5µM* | 25.1µM* | 24.2% | ? | ?
Cc1ccc(/C=N\NC(=O)Cc2cccn2C)o1 | -3.0%[57.1 µM] | . | 8.8% | 7.5% | 28.2µM*
COc1ccc(/C=C2\SC(=S)N(CCC(=O)Nc3ccccc3C(=O)O)C2=O)cc1 | ? | ? | 3.0% | ? | 70.8µM*
C(=N\N1CCN(c2ccccn2)CC1)/c1cccc2ccccc12 | 39.8µM* | 35.5µM* | -9.8% | ? | 39.8µM*
O=C(N/C(=C\c1cccnc1)C(=O)N1CCC(O)CC1)c1ccccc1 | -0.7% | 1.4% | 1.4% | 20.8% | 4.2%
CC(C)(C)C(=O)Nc1ccc(C(=O)N/N=C/C2CC3C=CC2C3)cc1 (centres undefined) | -7.0% | 18.9% | 8.7% | 31.8% | 13.1%[59 µM]
